# An excerpt weighted towards active compounds, which were near 1.3% of everything screened.
# LAP4 TOR yeast: modulators of TOR pathway LAP4-GFP in S. cerevisiae; hit rate 0.34% among 320,000; GFP response vs DMSO, % at 10 µM; S. cerevisiae LAP4-GFP multiplex, flow cytometry GFP, 3 h; median GFP as percent of DMSO wells;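 active = GFP response vs DMSO above a set limit, about the screen mean plus 3 SD, cut at about 150% in these data; inconclusive = under 70 cell events counted for the yeast strain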
# AGP1 TOR yeast: alters AGP1-GFP fluorescence in TOR pathway yeast screen | S. cerevisiae AGP1-GFP multiplex flow cytometry, 3 h; GFP as percent of DMSO wells | GFP response vs DMSO, % at 10 µM | hit rate 0.02% among 320,000 | AID 2066;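 active = GFP response relative to DMSO above a set limit, near screen average plus 3 SD, cut at about 150% in these data; inconclusive = fewer than 70 cells counted for the yeast strain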;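 note: median GFP channel fluorescence of the gated AGP1 strain per well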
# MEP2-GFP yeast: alters MEP2-GFP fluorescence in TOR pathway yeast screen; S. cerevisiae MEP2-GFP strain, flow cytometry GFP, 3 h; 100% = DMSO control level; GFP response vs DMSO, % at 10 µM; hit rate 0.51% among 330,000;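 active = GFP response versus DMSO above a set limit, roughly screen mean plus 3 SD, cut at about 180% in these data; inconclusive = fewer than 70 cells counted for a yeast strain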;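 note: median GFP fluorescence of the barcode-gated MEP2-GFP cells per well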
# CIT2-GFP yeast: yeast TOR pathway CIT2-GFP modulation; hit rate 0.065% among 320,000; AID 2029; GFP response vs DMSO, % at 10 µM; S. cerevisiae CIT2-GFP strain, flow cytometry, 3 h; 100 means same as DMSO wells;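 active = GFP response relative to DMSO above a set limit, near the screen mean plus 3 SD, cut at about 150% in these data; inconclusive = Fewer than 70 cells measured for a yeast strain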;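 note: ratio of well median GFP fluorescence to mean of DMSO wells on the plate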
# Efflux pump inh: blocks antifungal efflux pumps in multiplex yeast assay | hit rate 0.44% among 330,000 | S. cerevisiae Candida pump triplex, Nile Red efflux | inhibition, % at 10 µM;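 active = plate passing quality check with inhibition over a set limit, or well fluorescence over plate mean plus 4 SD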;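 note: Nile Red retained in pooled yeast measured as flow cytometry median fluorescence; 0% = buffer negative control and 100% = Enniatin B positive control; higher means more Nile Red kept so more efflux inhibition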
# RPL19A-GFP yeast: yeast TOR pathway RPL19A-GFP modulation; S. cerevisiae RPL19A-GFP strain, flow cytometry, 3 h; stronger effect = lower value; percent response vs DMSO, % at 10 µM; hit rate 0.3% among 330,000; AID 2025;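 active = percent response vs DMSO below 50%; inconclusive = fewer than 70 events counted for the yeast strain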;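 note: median channel GFP fluorescence of the barcoded RPL19A-GFP strain; ratio of sample median GFP to plate DMSO average so 100% = DMSO; lower means less RPL19A-GFP as with rapamycin TOR inhibition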
# Active calls of the source: *; ? = inconclusive; · = no result given; [ ] = dose if it differs, or a comment.
SMILES,LAP4 TOR yeast,AGP1 TOR yeast,MEP2-GFP yeast,CIT2-GFP yeast,Efflux pump inh,RPL19A-GFP yeast
CC(=O)N1CCC(=NNC(=O)c2cc3ccccc3cc2O)CC1,83.3,16.5,117.2,?,-0.1,41.6*[may fluoresce violet]
CCN(C(=O)CN1C(=O)/C(=C/c2ccccc2)SC1=S)C1CCS(=O)(=O)C1 (configuration not stated),98.5,106.2,114.4,107.2,-0.2,98.4
Nc1nonc1-n1nnc(C(=O)N/N=C/c2ccc(OCc3ccccc3)cc2)c1CN1CCCCC1,97.2,102.0,100.0,100.5,0.1,94.8
N#C/C(=C/c1ccc(N2CCOCC2)o1)c1ccc(Br)cc1,167.4*,100.2,112.6,101.9,0.0,100.1
COc1ccc(OCC(=O)N(Cc2sccc2C)C2CCS(=O)(=O)C2)cc1 (configuration not stated),99.3,107.7,105.7,101.8,0.1,102.2
CC(C)(C)OC(=O)N1CCC[C@H]1c1nnc(SCc2cccc(Cl)c2)o1,106.6,101.4,96.0,91.7,0.0,94.1
CN1CCN(C(=O)/C(=C/c2ccccc2Cl)NC(=O)c2ccccc2)CC1,93.2,19.6,475.4*[may fluoresce violet],?,-0.1,67.3
COC(=O)c1cnc(Oc2c(Cl)cc(N)cc2Cl)cc1C(F)(F)F,96.9,75.4,90.2,76.5,0.0,89.9
C=CCNC(=O)c1cc2c(=O)n3cc(C)ccc3nc2nc1NCC1CCCO1 (configuration not stated),57.8,?,179.5*[may fluoresce violet],?,-0.2,28.5*[may fluoresce violet]
COc1ccc(N2CCN(C(=O)Cn3c(=O)[nH]c4ccccc4c3=O)CC2)cc1,112.3,108.5,102.3,101.2,0.0,98.1
Cc1cccc(NC(=O)CN2C(=O)NC(C)(c3ccc4c(c3)OCO4)C2=O)c1 (configuration not stated),72.0,19.0,289.3*[may fluoresce violet],?,-0.2,20.4*[may fluoresce violet]
Cc1ccc2nc3nc(NCC4CCCO4)c(C(=O)NC4CCCC4)cc3c(=O)n2c1 (configuration not stated),85.0,?,266.7*[may fluoresce violet],?,0.0,21.8*[may fluoresce violet]
Cn1c(CBr)c(C(=O)c2ccc([N+](=O)[O-])cc2)c(=O)n(C)c1=O,113.2,?,444.2*[may fluoresce violet],?,0.0,54.7
CN1CCN(/N=C/c2c3ccccc3c(Cl)c3ccccc23)CC1,162.7*,11.5,145.8,60.7,0.4,71.9
Cc1cccc(N2C(=O)C3C4C=CC(C4)C3C2=O)c1 (configuration not stated),92.8,?,237.6*[may fluoresce violet],?,0.0,48.0*[may fluoresce violet]
O=C(CN1C(=O)CC(c2ccco2)Sc2ccccc21)Nc1ccccc1F (configuration not stated),99.5,103.8,97.7,100.5,-0.1,101.7
COC(=O)c1ccc(CO/N=C/c2ccc(OC)cc2OC)cc1,76.2,16.8,216.9*[may fluoresce violet],?,0.7,65.2
COc1ccc(C2c3c(oc4ccccc4c3=O)C(=O)N2CCN2CCOCC2)cc1OC (configuration not stated),96.5,74.0,187.6*,90.3,-0.1,53.5
Cc1ccc(S(=O)(=O)N(C)C)cc1NC(=O)c1cc(C(C)(C)C)nn1Cc1ccccc1,105.9,114.0,87.3,106.1,-0.1,96.1
COc1ccc2c(C(=O)c3ccc(C)cc3)n(CCCC(N)=O)[n+]([O-])c2c1,113.2,102.5,103.7,94.9,0.1,100.4
CC(C(=O)OCC(=O)c1ccc(Br)cc1)N1C(=O)C2C3C=CC(C3)C2C1=O (configuration not stated),106.5,97.2,102.4,94.1,-0.1,101.6
COCCOc1ccc(C(F)(F)F)cc1NC(=O)COC(=O)Cc1c[nH]c2ccccc12,116.9,102.4,105.6,88.2,0.0,101.5
Cc1nc(N)sc1-c1csc(Nc2ccc(Cl)cn2)n1,163.8*,96.1,95.0,92.8,-0.2,91.2
O=C(NCC1CCCO1)c1nn2c(C(F)(F)F)cc(-c3cc(Br)cs3)nc2c1Br (configuration not stated),66.9,?,231.2*[may fluoresce violet],?,0.1,43.9*[may fluoresce violet]
Cc1noc(NC(=O)c2ccc(Cl)cc2)c1Cl,125.3,?,91.8,?,0.0,40.6*[may fluoresce violet]
SMILES,LAP4 TOR yeast,AGP1 TOR yeast,MEP2-GFP yeast,CIT2-GFP yeast,Efflux pump inh,RPL19A-GFP yeast
Cc1cccc(C)c1OCC(=O)NCc1ccccc1,79.9,?,276.8*[may fluoresce violet],?,0.4,42.5*[may fluoresce violet]
O=C(C[C@H]1C(=O)N(CCc2ccccc2)C[C@@H]1Cc1ccccc1)Nc1ccccc1,138.4,98.3,100.4,111.2,0.1,106.1
COc1ccc2c(c1)CCCC21NC(=O)N(CC(=O)N2CC(C)OC(C)C2)C1=O (configuration not stated),80.6,89.9,93.5,86.6,-0.2,94.0
COc1ccc(N=C2S/C(=C\c3ccc(Cl)c([N+](=O)[O-])c3)C(=O)N2CCN(C)C)cc1,101.1,101.2,103.7,107.7,-2.4,105.5
N#Cc1cc(C(=O)c2ccccc2O)cn(-c2nccs2)c1=O,105.6,92.2,99.2,79.5,0.0,93.3
O=c1cc(-c2ccccc2)c2cc(Cl)c(O)c(CN3CCOCC3)c2o1,81.5,92.6,102.1,91.3,-0.2,104.0
COC(=O)c1ccc(-c2nc(O)c3cnccn23)cc1,76.5,?,325.0*[may fluoresce violet],?,0.1,21.7*[may fluoresce violet]
COc1cc(C(=O)NCC(=O)OC(C)C(=O)Nc2ncc(Cl)cc2Cl)cc(OC)c1OC (configuration not stated),76.0,74.4,?,94.6,-0.1,84.0
Cc1cc(O)c(C(C)C)cc1NS(=O)(=O)c1ccccc1,103.5,19.9,182.3*[may fluoresce violet],?,-0.1,45.9*[may fluoresce violet]
Cc1ccc(NS(=O)(=O)c2ccc(CCC(=O)N3CCOCC3)cc2)cc1,90.9,22.2,180.9*,109.4,0.2,60.3
CCOC(=O)c1c(S(=O)(=O)NCC(=O)NCc2ccc(C)cc2)c(C)n(C)c1C,94.6,102.5,99.3,104.8,-0.2,101.0
OC(COc1ccccc1CNCc1cccnc1)CN1CCc2ccccc2C1 (configuration not stated),88.8,17.8,587.5*[may fluoresce violet],?,0.2,52.8
CNc1sc(C(=O)c2cccs2)c(N)c1-c1nc2ccccc2s1,124.1,?,98.5,114.4,0.1,93.8
O=C(C1=C(O)C(=O)N(CC2CCCO2)C1c1ccc(Cl)cc1)c1ccco1 (configuration not stated),94.1,27.9,276.2*[may fluoresce violet],?,0.0,58.5
Cc1ccc(C(=O)Nc2cccc(C(=O)O)c2)cc1S(=O)(=O)N1CCOCC1,99.8,107.6,110.7,107.5,-0.1,99.7
CCOC(=O)c1cc2ccc(OC(=O)c3ccco3)cc2oc1=O,103.8,?,198.4*[may fluoresce violet],?,0.1,49.6*[may fluoresce violet]
Cc1cccc(NS(=O)(=O)c2ccc(-n3cccn3)cc2)c1C,75.8,?,130.3,?,0.0,22.4*[may fluoresce violet]
Cc1cc(CNC(=O)C2CCC(=O)N(Cc3cccc(C(F)(F)F)c3)C2)no1 (configuration not stated),94.1,107.2,97.1,105.0,0.0,110.3
CCCn1c(=O)c2ccccc2n2c(SCc3c(C(=O)OCC)oc4ccccc34)nnc12,104.5,99.2,96.3,97.8,0.1,98.3

# Screening results from PubChem BioAssay.
